Shown are actives, neighbours in structure and some others; about 4.6% of the full set was active somewhere.
sEH act: soluble epoxide hydrolase activators, primary screen, biochemical, human sEH. Bifunctional epoxide hydrolase 2 (Homo sapiens), P34913. purified human sEH enzymatic activity, activator screen. activation, % at 2 µM. hit rate 0.04% among 91,000; in the data active = activation above about 37%
IL1B cytotox: cytotoxicity in IL-1B stimulated HUVEC, primary screen, cytotoxicity control for IL-1B NFkB translocation project, imaging, Hoechst nuclear count, IL-1B stimulus; HUVEC cell count loss; cell count reduction, % at 2 µM; hit rate 0.41% among 94,000;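 active = cell count reduction more than 3 SD above the screen-wide mean, cut at about 70% in these data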;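 also: normalized per plate to untreated control cells as the no-loss baseline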
NFkB transloc inh: inhibitors of IL-1B driven NFkB p65 nuclear import, primary screen, imaging, HUVEC, IL-1B stimulus, high-content imaging; HUVEC IL-1B NFkB p65 nuclear translocation imaging; inhibition, % at 2 µM; hit rate 0.43% among 94,000; AID 796, 2007;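 active = inhibition above about 30% together with a positive call from visual inspection of the well image, limit read from the data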;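 also: nuclear over cytoplasmic p65 intensity ratio measured by imaging; 0% = IL-1B stimulated DMSO wells and 100% = unstimulated DMSO wells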
IL1B NFkB pot: enhancers of NFkB p65 translocation in HUVEC – imaging, IL-1B stimulus, high-content imaging, primary screen | HUVEC IL-1B NFkB p65 nuclear translocation imaging | activation, % at 2 µM | hit rate 0.3% among 94,000;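 active = activation above 40%, about the mean plus 3 SD, also judged a hit on visual image review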;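 also: percent activation is computed from the nuclear over cytoplasmic p65 intensity ratio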
Cav3 T inh: Cav3.2 calcium influx blockers – cell-based, Fluo-4 calcium fluorescence, FDSS, MLSMR library, primary screen. Voltage-dependent T-type calcium channel subunit alpha-1H (Homo sapiens), O95180. Cav3.2-expressing cells; stronger effect = lower value. B-score at 10 µM. hit rate 4% among 100,000;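 active = single-dose well whose peak fluorescence ratio is a statistical outlier from its plate by either plate-standardised score or position-corrected B-score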
sEH inhibitor: soluble epoxide hydrolase inhibitors, primary screen, biochemical, human sEH; Bifunctional epoxide hydrolase 2 (Homo sapiens), P34913; recombinant human sEH enzymatic activity assay; inhibition, % at 2 µM; hit rate 0.34% among 91,000; in the data active = inhibition above about 80%
Numbers without * were called inactive.

Screening Cc1ccc(CNCc2cccnc2)cc1 returned sEH act 6.3, IL1B cytotox 4.1, NFkB transloc inh 7.2, IL1B NFkB pot -7.2, Cav3 T inh -0.376 and sEH inhibitor -4.0.
Screening Cc1cccc(NC(=O)C23CCC(C)(C2Br)C3(C)C)c1 (centres undefined) returned sEH act -48.4, IL1B cytotox 3.2, NFkB transloc inh 4.3, IL1B NFkB pot -4.3, Cav3 T inh -5.42* and sEH inhibitor 47.8.
`Cc1ccc(-c2noc(CSc3nnc(Cc4ccccc4)n3-c3ccc(Cl)cc3)n2)cc1` gave sEH act -0.7, IL1B cytotox 7.0, NFkB transloc inh -4.4, IL1B NFkB pot 4.4, Cav3 T inh -5.37* and sEH inhibitor 0.2.
CCN(c1ccccc1)S(=O)(=O)c1ccc(OCc2c(C)noc2C)cc1 was read as sEH act -8.7, IL1B cytotox 19.9, NFkB transloc inh -11.8, IL1B NFkB pot 11.8, Cav3 T inh -4.43* and sEH inhibitor 10.9.
`C/C(CC(C)(C)C1CCCCC1)=N\NC(N)=S` gave sEH act -13.2, Cav3 T inh -4.59* and sEH inhibitor 10.7.
`CCC(C)(C)n1nnnc1C(c1ccc2ncccc2c1)N1CCN(Cc2ccc3c(c2)OCO3)CC1` (centres undefined) gave sEH act 9.1, IL1B cytotox -21.7, NFkB transloc inh -21.9, IL1B NFkB pot 21.9, Cav3 T inh -0.422 and sEH inhibitor -11.3.
`CCOC(=O)NC(=O)/C(C#N)=N\Nc1ccc(Cl)cc1` gave sEH act 0.9, Cav3 T inh -5.09* and sEH inhibitor -3.8.
For CCn1c2ccccc2c2cc(NC(=O)c3cccc(OC)c3)ccc21 the results were sEH act -8.7, IL1B cytotox -20.7, NFkB transloc inh 9.6, IL1B NFkB pot -9.6, Cav3 T inh -0.142 and sEH inhibitor 10.3.
`CC(C)(C)OC(=O)N[C@@H](CCCCNC(=O)OCc1ccccc1)c1nnc([C@H](CCCCNC(=O)OCc2ccccc2)NC(=O)OC(C)(C)C)o1` gave Cav3 T inh -2.82*.
Cc1ccc(C(C(=O)NC2CCCCC2)N(Cc2ccco2)C(=O)Cc2c[nH]c3ccccc23)o1 (centres undefined) was read as sEH act 8.1, IL1B cytotox -17.4, NFkB transloc inh 2.2, IL1B NFkB pot -2.2, Cav3 T inh -10* and sEH inhibitor -6.2.
`COc1ccc(OCCSc2n[nH]c(N)n2)cc1` gave sEH act 11.5, IL1B cytotox -10.8, NFkB transloc inh -7.0, IL1B NFkB pot 7.0, Cav3 T inh -0.146 and sEH inhibitor -8.1.
COc1ccccc1C(=O)Nc1ccc2c(c1)nc(CCNC(C)=O)n2C was read as sEH act -21.2, IL1B cytotox -27.9, NFkB transloc inh -10.7, IL1B NFkB pot 10.7, Cav3 T inh -0.4 and sEH inhibitor 25.0.
`O=C(c1ccccc1)N1CCN(c2ccc(Cl)cc2)CC1` gave IL1B cytotox 4.0, NFkB transloc inh -34.0, IL1B NFkB pot 34.0 and Cav3 T inh 0.011.
`CC1CCCN(C(=O)CSCC(=O)Nc2nc(-c3cccs3)cs2)C1` (centres undefined) gave sEH act -11.5, IL1B cytotox -16.0, NFkB transloc inh -24.9, IL1B NFkB pot 24.9, Cav3 T inh -5.23* and sEH inhibitor 10.6.
Screening CCCCNc1oc(-c2cccs2)nc1S(=O)(=O)c1ccccc1 returned sEH act 11.8, IL1B cytotox 4.3, NFkB transloc inh -17.7, IL1B NFkB pot 17.7, Cav3 T inh -3.26* and sEH inhibitor -8.3.
Screening O=C(Nc1cccc(C(F)(F)F)c1)c1ccc2nc(N3C(=O)CCC3=O)sc2c1 returned sEH act -6.4, IL1B cytotox -17.9, NFkB transloc inh -0.2, IL1B NFkB pot 0.2, Cav3 T inh 0.763 and sEH inhibitor 7.0.
CCc1nnc(NC(=O)CSc2nnc(-c3cccnc3)n2CCc2ccccc2)s1 was read as sEH act 17.2, IL1B cytotox -31.2, NFkB transloc inh -42.7, IL1B NFkB pot 42.7*, Cav3 T inh 0.503 and sEH inhibitor -17.9.
Screening Cc1nn(-c2ccc(F)cc2)c2nc(N)c(C#N)c(-c3cccs3)c12 returned sEH act 8.2, IL1B cytotox -37.3, NFkB transloc inh 3.4, IL1B NFkB pot -3.4, Cav3 T inh 0.252 and sEH inhibitor -6.6.
